Test results published in PubChem BioAssay.

Assay: probe aDKK1 binding to arrayed compounds – biochemical, biotinylated probe, 635/667 nm fluorescence, primary screen (AID 1099);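 also: score merges 667nm spot fluorescence with signal to noise across triplicate slides; reference of the scale not given here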
Conditions: small-molecule microarray, higher = more signal

Structure (SMILES) | composite z-score
CC(C)(C)OC(=O)CC[C@]1(C(=O)NCCN2CCOCC2)N=C(c2ccc(OCCCO)cc2)O[C@H]1c1ccccc1 | 0.214
C=CC[C@@]12N=C(c3ccc(OCCCO)cc3)O[C@@H]1c1ccccc1N(CCS(=O)(=O)c1ccccc1)C2=O | -0.183
CCOC(=O)C[C@H]1[C@H](OC(=O)c2ccccc2-c2ccccc2)[C@@H](NC(=O)CC(C)C)c2cc(OCCCO)ccc2N1C(=O)c1ccc2ccccc2n1 | -0.0242
COc1ccc(C(O)C2C=CC3C(=O)N(c4ccccc4)C(=O)C3N2Nc2ccccc2)cc1OCc1ccccc1 (stereo not drawn) | 0.294
NCCCCCNC(=O)[C@@H]1C[C@@H]2C(=O)N[C@@H](CCCCN)C(=O)N2[C@@H]1c1cccc(OCCO)c1 | 1.24
CCCCC(CC)C(O)C1C=CC2C(=O)N(c3ccccc3)C(=O)C2N1Nc1ccc([N+](=O)[O-])cc1 (stereo not drawn) | 0.68
CC(C)(C)OC(=O)CC[C@]1(C(=O)O)N=C(c2ccc(OCCCO)cc2)O[C@H]1c1ccccc1CN=[N+]=[N-] | 0.905
C=C(/C(=C/C[C@@H](OC(=O)c1ccncc1)c1ccccc1OCCO)c1cc(C(=O)OC)ccc1OC)C(C)C | -0.223
O=C1O[C@@H](c2ccccc2)[C@@H](c2ccccc2)N2[C@@H](c3ccccc3OCCO)[C@]3(C(=O)Nc4ccccc43)[C@@H](C(=O)NC[C@H](O)c3ccccc3)[C@H]12 | 0.597
COCCOC(=O)N1C(=O)[C@@]2(c3cc(C#CC4(O)CCCCCC4)ccc31)[C@H](c1ccccc1OCCO)N1[C@H](c3ccccc3)[C@H](c3ccccc3)OC(=O)[C@H]1[C@@H]2C(N)=O | 0.255
O=c1cccc(-c2cccc(Cl)c2)o1 | 0.177
COCCOC(=O)N1C(=O)[C@@]2(c3cc(C#CC4=CCCCC4)ccc31)[C@H](C(=O)N1CCN(c3ncccn3)CC1)[C@H]1C(=O)O[C@H](c3ccccc3)[C@H](c3ccccc3)N1[C@@H]2c1ccc(O)cc1 | 0.646
COCC(=C=CC[C@H](O)c1ccc(OCCO)cc1)C[C@H](O)COCc1ccccc1 | -0.199
C=C[C@@H](COC(C)=O)NS(=O)(=O)c1ccc(Br)cc1 | -0.103
O=C1C2C=CC(C(O)c3cc(C(F)(F)F)cc(C(F)(F)F)c3)N(Nc3ccc([N+](=O)[O-])cc3)C2C(=O)N1c1ccccc1 (stereo not drawn) | 0.359
CC(=O)NCCCC[C@@H]1NC(=O)[C@@H]2C[C@H](C(=O)O)[C@H](c3ccc(O)cc3)N2C1=O | -0.106
COCCOC(=O)N1C(=O)[C@@]2(c3cc(C#CC4=CCCCC4)ccc31)[C@H](c1ccc(O)cc1)N1[C@H](c3ccccc3)[C@H](c3ccccc3)OC(=O)[C@H]1[C@@H]2C(=O)Nc1nc2ccccc2s1 | 0.663
CC(C)CNC(=O)[C@@H]1c2ccccc2C(=O)N(Cc2cc(F)cc(C(F)(F)F)c2)[C@H]1c1ccc(CO)cc1 | 0.806
C=C(C(=O)CC[C@H](OC(C)=O)c1cccc(OCCO)c1)C(C)C | -0.352
O=C1O[C@@H](c2ccccc2)[C@@H](c2ccccc2)N2[C@@H](c3ccc(O)cc3)[C@]3(C(=O)Nc4ccc(C#CCCO)cc43)[C@@H](C(=O)NC[C@H](O)c3ccccc3)[C@H]12 | -0.301
CCCN1C(=O)[C@]2(Cc3ccccc3)N=C(c3ccc(OCCCO)cc3)O[C@@H]2c2ccccc21 | 0.206
C[C@H]1C2=C3C(CC[C@H]4C(OCc5ccc(F)cc5C(F)(F)F)OC[C@](C)([C@@H]34)N(C(=O)OC(C)(C)C)C2)C2COC(=O)OCC21 (stereo partly drawn) | 0.457
O=C1c2ccccc2[C@](Cc2ccccc2I)(C(=O)NCCN2CCOCC2)[C@H](c2ccc(CO)cc2)N1Cc1ccccc1 | 1.05
COC(=O)[C@@]1(Cc2ccc(OC)cc2)[C@H]2c3cc(C(=O)N(C)C)n(Cc4nc5ccccc5[nH]4)c3C[C@H]2CN1C(=O)c1ccccc1 | 0.956
C[C@]1(C(=O)NC2CC2)c2ccccc2C(=O)N(Cc2ccc(OC(F)(F)F)cc2)[C@H]1c1ccc(CO)cc1 | -0.0414
CN(C)CCCNC(=O)[C@@H]1c2ccccc2C(=O)N(CC23CC4CC(CC(C4)C2)C3)[C@H]1c1ccc(CO)cc1 | -0.46
CC1CC/C=C\[C@H]2OC34C=CCN(C(C)C)C(=O)[C@H]3N(CCCCCO)C(=O)[C@@H]4C2C(=O)O1 (stereo partly drawn) | -0.0733
C=CCOC(=O)[C@H]1[C@@H]2C(=O)O[C@@H](c3ccccc3)[C@@H](c3ccccc3)N2[C@@H](c2ccc(OCCOC(=O)[C@H]3C[C@H]4C(=O)N[C@@H](Cc5ccccc5)C(=O)N4[C@H]3c3cccc(OCCO)c3)cc2)[C@]12C(=O)Nc1ccc(I)cc12 | -0.298
